Assay outcomes deposited in PubChem BioAssay by several laboratories.
A selection: hits, their analogues and other compounds. The true share with any hit is near 0.78%.
LMP1 NFkB inh = inhibitors of Epstein-Barr LMP1-induced NF-kappaB reporter | LMP1-induced NF-kappaB luciferase reporter cells, luminescence | inhibition, % at 12.5 µM | actives 0.69% (n = 350,000); in the data active = inhibition above about 41%;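 also: 0% = neutral control wells and 100% = reference inhibitor control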
SRC1 inh = inhibitors of human steroid receptor coactivator 1 (SRC1) | Q15788 | HEK293 GAL4-SRC1 luciferase reporter, luminescence | inhibition, % at 3.6 µM | actives 0.12% (n = 360,000) | AID 588354;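 active = inhibition above the campaign mean plus 3 SD, with each screening campaign given its own cutoff, cut at about 60% in these data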;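 also: 0% = DMSO treated cells and 100% = gossypol at 36 µM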
LRH-1 inv ag = suppresses constitutive activity of human LRH-1 | inhibition, % at 3.6 µM | AID 602396 | HEK293T StAR-luciferase reporter, LRH-1 transfected, 24 h | actives 0.13% (n = 360,000) | O00482;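 active = inhibition above the mean inhibition of all tested compounds plus 3 SD, cut at about 73% in these data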;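 also: 0% = DMSO wells and 100% = reporter-only cells lacking LRH-1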
SRC3 inh = inhibits human SRC3 coactivator; Q9Y6Q9; HEK293 GAL4-SRC3 luciferase reporter, luminescence; inhibition, % at 3.6 µM; actives 0.17% (n = 360,000); AID 588352;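 active = inhibition above a per-campaign cutoff, the mean of all compounds plus 3 SD, cut at about 60% in these data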;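 also: 0% = DMSO-treated cells and 100% = gossypol-treated cells at 36 µM; higher means less SRC3-driven luciferase light from the GAL4 reporter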
SRC2 inh = human SRC2 (NCOA2) inhibition; Q15596; HEK293 GAL4-SRC2 luciferase reporter, luminescence; inhibition, % at 9 µM; actives 0.17% (n = 370,000);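 active = inhibition above the mean inhibition of all tested compounds plus 3 SD, set per campaign, cut at about 52% in these data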;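 also: 0% = DMSO treated cells and 100% = cells given Gossypol at 36 µM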
Target sequence (Q15596 whole entry, looked up, the tested form may be a part): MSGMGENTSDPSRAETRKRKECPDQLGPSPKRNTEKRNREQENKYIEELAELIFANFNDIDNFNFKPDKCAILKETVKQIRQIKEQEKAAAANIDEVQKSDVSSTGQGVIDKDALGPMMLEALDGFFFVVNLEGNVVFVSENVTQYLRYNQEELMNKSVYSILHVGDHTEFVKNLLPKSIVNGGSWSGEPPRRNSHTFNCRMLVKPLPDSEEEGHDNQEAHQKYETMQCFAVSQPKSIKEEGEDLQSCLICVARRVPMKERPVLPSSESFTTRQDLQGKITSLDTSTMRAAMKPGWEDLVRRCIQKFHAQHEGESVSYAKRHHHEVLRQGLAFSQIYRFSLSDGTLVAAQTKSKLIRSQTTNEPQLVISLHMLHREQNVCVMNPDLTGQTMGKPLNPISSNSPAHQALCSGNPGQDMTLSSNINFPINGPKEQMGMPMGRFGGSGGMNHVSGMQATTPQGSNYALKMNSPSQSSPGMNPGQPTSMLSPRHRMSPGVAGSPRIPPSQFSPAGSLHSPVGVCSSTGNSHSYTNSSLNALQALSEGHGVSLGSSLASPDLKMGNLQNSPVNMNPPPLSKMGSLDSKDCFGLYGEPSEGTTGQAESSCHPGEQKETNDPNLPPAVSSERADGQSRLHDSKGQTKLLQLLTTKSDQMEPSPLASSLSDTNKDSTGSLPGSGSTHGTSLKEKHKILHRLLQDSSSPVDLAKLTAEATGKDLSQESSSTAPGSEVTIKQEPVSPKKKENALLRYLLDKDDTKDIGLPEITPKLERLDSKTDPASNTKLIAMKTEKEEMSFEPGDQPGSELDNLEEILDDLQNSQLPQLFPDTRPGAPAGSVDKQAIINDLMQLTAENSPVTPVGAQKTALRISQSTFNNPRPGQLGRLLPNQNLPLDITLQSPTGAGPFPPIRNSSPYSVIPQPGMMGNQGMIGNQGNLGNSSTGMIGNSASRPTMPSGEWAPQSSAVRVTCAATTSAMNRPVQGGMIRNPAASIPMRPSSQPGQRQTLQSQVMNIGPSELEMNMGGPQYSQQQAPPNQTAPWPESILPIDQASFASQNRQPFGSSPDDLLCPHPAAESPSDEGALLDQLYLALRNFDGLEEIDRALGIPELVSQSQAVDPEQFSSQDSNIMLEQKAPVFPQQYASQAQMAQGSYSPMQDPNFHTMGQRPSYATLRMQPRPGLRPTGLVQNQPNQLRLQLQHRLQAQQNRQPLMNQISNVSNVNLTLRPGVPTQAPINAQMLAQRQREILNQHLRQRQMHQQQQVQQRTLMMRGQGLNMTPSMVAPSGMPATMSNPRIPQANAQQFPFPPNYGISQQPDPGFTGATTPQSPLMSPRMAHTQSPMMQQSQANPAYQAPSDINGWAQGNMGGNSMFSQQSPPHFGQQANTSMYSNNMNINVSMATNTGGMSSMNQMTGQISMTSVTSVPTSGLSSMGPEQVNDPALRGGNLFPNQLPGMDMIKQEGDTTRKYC
* marks the source's active call; other numbers are inactive results; . = no result shown; ! = repeats disagree.

SMILES | LMP1 NFkB inh | SRC1 inh | LRH-1 inv ag | SRC3 inh | SRC2 inh
Cc1ccc(NC(=O)CN(C)C(=O)Cn2ncc(Cl)c(Cl)c2=O)cc1 | 88* | -5 | -9 | -40 | -27
O=C(Nc1cccc(Cl)c1)Nc1cccc(C(=O)O)c1 | 43* | -67 | -90 | -69 | -38
CCOc1ccc(C(CC(=O)O)NC(=O)c2sc3ccccc3c2Cl)cc1 (configuration not stated) | 51* | 3 | -11 | 10 | 0
CCCC[C@H]1C2CC(OC(=O)Nc3ccc(C(F)(F)F)cc3)C(C2)[C@H]2CCCCN21 (some centres not stated) | . | . | . | . | -2
CN(CCO)c1ccc2c(c1)Oc1ccccc1CN(Cc1cn(Cc3ccccc3C(F)(F)F)nn1)S2(=O)=O | . | . | . | . | 1
O=C(CCN1C(=O)c2ccccc2S1(=O)=O)Nc1cc(Cl)ccc1Cl | 7 | -9 | -11 | 14 | -8
CCN(CC)c1ccc(NC2=C(Cl)C(=O)c3ccccc3C2=O)cc1 | 80* | -19 | -60 | -10 | .
c1ccc2c(c1)ccc1ccccc12 | -2 | -12 | -10 | -8 | 8
NS(=O)(=O)c1ccc(CCNC(=O)COC(=O)CCc2ccccc2)cc1 | 4 | -7 | 4 | 6 | 9
COc1cc(NC(=S)N2CCN(CCO)CC2)cc(OC)c1 | 69* | 3 | 0 | 19 | 6
O=C(N/N=C/c1ccccc1O)c1ccncc1 | 5 | 20 | -1 | 36 | 11
COc1ccc(C(=O)NCCN(C)C)c2nc3ccccc3cc12 | 36 | 58 | 60 | -69 | -321
O=c1cc(NCc2ccccc2)nc2ccccn12 | -20 | -17 | -39 | -35 | -12
Cc1ccc(-c2nnc(SCC(=O)Nc3ccccc3N3CCOCC3)o2)cc1 | -13 | -49 | -30 | -7 | -37
O=C(c1noc2c1CCCC2)N1CCCCC1 | 68* | -15 | -12 | 7 | -15
Cc1ccc(-c2cc(C(=O)NN=Cc3ccc(-c4ccccc4)cc3)[nH]n2)cc1C | . | . | . | . | -15
OCCN1CCN(C(=S)Nc2ccccc2)CC1 | 1 | 4 | 10 | 13 | -15
CCN1/C(=C/c2ccc3ccccc3[n+]2CCCS(=O)(=O)[O-])C=Cc2cc(C)ccc21 | 13 | 3 | 1 | -15 | -14
CCNC(=O)N(CC)C[C@H]1N[C@@](Cc2ccccc2)(C(=O)OC)[C@H]2C(=O)N(C)C(=O)[C@@H]12 | 65* | 2 | 3 | -3 | 9
COc1cc(/C=N/NC(=O)c2cc(C34CC5CC(CC(C5)C3)C4)[nH]n2)ccc1O | 81* | 1 | 12 | 0 | -23
CSCCC(Nc1ncnc2ccc(Br)cc12)C(=O)O (configuration not stated) | 1 | 2 | 17 | 0 | 13
Cc1ccc(-c2cc3c(nn2)-c2ccccc2C3=O)cc1 | 65* | 5 | -17 | 21 | 27
COc1ccc(NC(=O)Cc2ccccc2)cn1 | 0 | 9 | 12 | 4 | -45
O=c1[nH]cnc2c1nnn2C1OC(CO)C(O)C1O (configuration not stated) | . | 41 | 85* | 61 | 23
Cc1nnc(-c2ccccc2)c(=O)n1/N=C/c1c(O)ccc2ccccc12 | 14 | 55 | 20 | 74* | 46
SMILES | LMP1 NFkB inh | SRC1 inh | LRH-1 inv ag | SRC3 inh | SRC2 inh
O=C1C(Cl)=C(Nc2ccc(O)cc2)C(=O)c2ccccc21 | 61* | 2 | 12 | 8 | -13
Nc1cc(=O)[nH]c(SCCSc2cc(Cl)ccc2Cl)n1 | 51* | -9 | 9 | -4 | 0
O=C(Nc1ccccc1)Nc1cccc(Cl)c1 | -12 | -28 | -63 | -22 | -53
CCn1c(C)c(C)c2cc(C(=O)Nc3cccc(Cl)c3)ccc21 | 53* | -24 | -108 | -46 | -39
COc1cccc2nc3c(C(=O)NCCN(C)C)cccc3cc12 | 0 | 63* | 23 | 56 | -102
COc1cc(C=CC(=O)c2cc(OC)c(OC)c(OC)c2)cc(OC)c1OC | 20 | 51 | 51 | 64* | 68*
C=C/C(C)=C/C[C@H]1C(=C)CCC2[C@](C)(C(=O)O)CCC[C@@]21C (some centres not stated) | -1 | -4 | 8 | 16 | .
O=c1cc(-c2ccccc2)oc2ccc3ccccc3c12 | 68* | -25 | -55 | -9 | -39
Nc1ccc(-c2nc3c(Cl)cc(N)cc3[nH]2)cc1 | 13 | 38 | 17 | 38 | 53*
CCOc1ccc(-c2nc(CSCC(=O)N3CCN(c4cccc(OC)c4)CC3)c(C)o2)cc1 | 13 | 13 | 28 | 18 | 59*
Cc1nnc(C)n1/N=C/c1c(O)ccc2ccccc12 | 3 | 11 | 11 | 14 | 16
NC(=O)C1=CN([C@@H]2O[C@H](COP(=O)(O)OP(=O)(O)OC[C@H]3O[C@@H](n4cnc5c(N)ncnc54)[C@H](O)[C@@H]3O)[C@@H](O)[C@H]2O)C=CC1 | . | . | . | . | -25
CC(=O)N1C[C@@H](c2c[nH]c3ccccc23)C=C[C@H]1C(=O)NS(=O)(=O)c1ccc(C)cc1 | . | . | . | . | 15
C[C@@H](C(=O)Nc1ccc2c(c1)OCO2)n1c(=O)[nH]c2ccccc2c1=O | -3 | 19 | -6 | -14 | -5
O=C(O)CCSc1nc2ccccc2s1 | 11 | 19 | -4 | 16 | 78*
CCN1/C(=C/c2ccc3ccccc3[n+]2CC)C=Cc2ccccc21 | 53* | 68* | 98* | 87* | 12
O=C(CSc1nnc(-c2ccncc2)o1)Nc1cc(F)ccc1F | -17 | -67 | -59 | -64 | -3
CC(C)(C)c1ccc(-c2noc(CCC(=O)Nc3cccnc3)n2)cc1 | 78* | 21 | 37 | 41 | 80*
COC(=O)[C@H](CC(C)C)N(Cc1cn(CC2CCCCC2)nn1)S(=O)(=O)c1ccccc1Br | . | . | . | . | 13
O=C(O)c1cccc(N/N=C/c2cccs2)c1 | 57* | -172 | -154 | -25 | -85
O=C1/C(=C/c2cccnc2)SC(=S)N1Cc1ccco1 | 43* | -7 | -13 | 12 | 0
CCOC(=O)[C@@]12CN(C(=O)OC(C)(C)C)CC=C1N(Cc1ccc(OC)cc1)C(=O)[C@H]2CC(=O)N1CCOCC1 | . | . | . | . | 13
O=C(N/N=C/c1cc(Cl)ccc1O)c1ccc(Br)cc1 | 12 | 28 | 8 | 66* | 8
COC(=O)[C@]12C[C@H](CC(=O)NCCC(C)C)C(=O)N(CCc3ccc(OC)c(OC)c3)C1=C[C@H](C1CCCC1)O[C@@H]2C | . | . | . | . | 12
O=C(Cn1cnc2c(nnn2Cc2ccccc2)c1=O)N1CCN(c2ccccc2)CC1 | 83* | 6 | 16 | 2 | -20
COC(=O)C1CN(C2CCCC2)CCS(=O)(=O)N1Cc1ccc(C(F)(F)F)cc1 (configuration not stated) | . | . | . | . | -1
COCCn1c(C)cc(C(=O)COC(=O)C23CC4CC(CC(O)(C4)C2)C3)c1C | 42* | -95 | -71 | -38 | -21
O=C(O)c1cc2nccc(-c3ccco3)n2n1 | -9 | -12 | 0 | 16 | 20
COCCn1c(SCC(=O)N2CCCc3ccccc32)nc2c(c1=O)SC(C)C2 (configuration not stated) | -13 | -11 | -10 | -2 | 3
CCN(C)C(=O)CNc1nnnn1-c1ccccc1 | . | . | . | . | 4
